Source: PubChem
PP5 primary = inhibitors of human protein phosphatase 5 (PP5); P53041; purified PP5c, OMFP substrate fluorescence; inhibition, % at 6.7 µM; actives 0.18% (n = 320,000); AID 1987;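 active means inhibition above the campaign's mean inhibition across all tested compounds plus 3 SD, cut at about 9.5% in these data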;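 further: 0% = DMSO only and 100% = 100 µM cantharidin control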
PREPL inhibitor = inhibits the human prolyl oligopeptidase-like enzyme; Q4J6C6; inhibition, % at 5.96 µM; recombinant PREPL, fluorescence polarization activity-based probe; actives 0.68% (n = 320,000); in the data active means inhibition above about 43%;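 further: 0% = enzyme with DMSO and 100% = wells lacking enzyme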
PP1 inh = PP1-alpha (human) inhibition in PP5 counter-screen; P62136; inhibition, % at 6.7 µM; actives 0.9% (n = 320,000); AID 2235; purified PP1alpha, OMFP fluorescence;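 active means inhibition above the mean inhibition of all tested compounds plus 3 SD, computed separately for each screening campaign, cut at about 15% in these data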
FID counter = counter-screen for HCV NS3 helicase inhibitors: DNA intercalator displacement; DNA fluorescent intercalator displacement, fluorescence; inhibition, % at 7.9 µM; actives 0.17% (n = 290,000); in the data active means inhibition above about 37%;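 further: 0% = vehicle and 100% = reference compound; higher means more ethidium bromide displaced from hairpin DNA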
ANO1 block = blocks the mouse calcium-activated chloride channel TMEM16A | Q8BHY3 | HEK293 TMEM16A/YFP iodide influx fluorescence, ionomycin | normalized B-score (activity score, 25-100; higher = stronger inhibition) at 10 µM | actives 1.2% (n = 310,000) | AID 588511;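 active means ratio plate-corrected score three or more library SD toward inhibition, starting fluorescence score within five deviations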;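 further: score derived from kinetic fluorescence span divided by baseline fluorescence per well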
Target sequence (Q8BHY3 whole entry, looked up): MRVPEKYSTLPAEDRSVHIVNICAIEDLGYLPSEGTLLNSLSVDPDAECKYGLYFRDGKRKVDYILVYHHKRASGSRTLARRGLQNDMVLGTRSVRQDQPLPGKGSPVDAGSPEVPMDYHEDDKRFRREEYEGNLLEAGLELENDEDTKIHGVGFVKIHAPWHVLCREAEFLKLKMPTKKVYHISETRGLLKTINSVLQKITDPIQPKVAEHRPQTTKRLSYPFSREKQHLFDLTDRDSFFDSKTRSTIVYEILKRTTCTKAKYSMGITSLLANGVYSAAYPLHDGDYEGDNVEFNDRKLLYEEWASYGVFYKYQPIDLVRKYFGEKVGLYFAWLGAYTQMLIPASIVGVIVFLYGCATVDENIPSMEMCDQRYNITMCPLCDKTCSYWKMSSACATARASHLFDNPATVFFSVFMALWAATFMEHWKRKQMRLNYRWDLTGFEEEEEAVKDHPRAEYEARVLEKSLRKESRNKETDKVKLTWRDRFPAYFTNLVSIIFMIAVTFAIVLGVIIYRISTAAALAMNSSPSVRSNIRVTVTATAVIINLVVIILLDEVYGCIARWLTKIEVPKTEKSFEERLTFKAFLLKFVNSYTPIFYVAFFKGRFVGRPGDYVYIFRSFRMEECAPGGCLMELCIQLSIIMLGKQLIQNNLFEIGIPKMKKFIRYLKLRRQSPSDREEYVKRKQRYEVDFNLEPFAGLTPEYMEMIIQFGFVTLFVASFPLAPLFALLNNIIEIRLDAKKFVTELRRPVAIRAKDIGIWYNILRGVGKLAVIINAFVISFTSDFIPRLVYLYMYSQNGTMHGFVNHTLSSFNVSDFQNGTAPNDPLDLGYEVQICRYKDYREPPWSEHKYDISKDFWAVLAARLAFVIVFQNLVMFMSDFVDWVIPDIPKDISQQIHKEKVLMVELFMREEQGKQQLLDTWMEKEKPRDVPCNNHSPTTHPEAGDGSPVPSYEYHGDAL
TMEM16A act = activates or potentiates the mouse TMEM16A chloride channel. Q8BHY3. HEK293 TMEM16A/YFP-H148Q/I152L, iodide quench fluorescence; stronger effect = lower value. B-score at 10 µM. actives 0.3% (n = 340,000);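 active means fluorescence-ratio B-score plate-corrected deviation score at least 3 library SD below zero, with starting fluorescence score within 5 deviations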;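 further: channel opened by trigger with iodide after compound preincubation; score built on the fluorescence ratio of max minus min over baseline; more negative score means more quench and so TMEM16A activation or potentiation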
PP1 inh confirm = human PP1 phosphatase inhibition, confirmation; purified PP1alpha, OMFP substrate fluorescence; actives 52% (n = 1,900); shares compounds with PP1 inh; inhibition, % at 6.7 µM;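 active means mean PP1 inhibition above a set limit taken from the earlier primary screen, cut at about 15% in these data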
PP5 inh counter = inhibits human PP5 phosphatase in PP1 counter-screen | purified PP5c, OMFP fluorescence | inhibition, % at 6.7 µM | shares compounds with PP1 inh | actives 4% (n = 1,900);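 active means mean PP5 inhibition over triplicate wells above about 9.5% taken from the earlier PP1 screen, limit read from the data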
Starred values were filed as active, the others as inactive; i = inactive; / = no result given. An excerpt weighted towards active compounds, which were near 2.7% of everything screened.

SMILES | PP5 primary | PREPL inhibitor | PP1 inh | FID counter | ANO1 block | TMEM16A act | PP1 inh confirm | PP5 inh counter
O=C(O)C1C2CCC(O2)C1C(=O)Nc1ccc(F)cc1 (stereo not drawn) | 44* | 3 | 31* | 4 | i | i | 11 | 8
Cc1ccc(SCC(=O)c2cc(C)c(O)c(C)c2)cc1 | 4 | 1 | 2 | -4 | i | i | / | /
COc1ccc2c(c1)CCC/C2=N\Nc1nc(C(=O)NN)cs1 | 2 | 34 | 22* | -17 | i | i | 9 | -4
Brc1ccc(CSc2ccc3nnc(-c4ccccn4)n3n2)cc1 | -1 | 45* | 26* | -13 | i | i | 20* | -5
Nc1ccc2c(c1)C(=O)c1ccccc1-2 | 3 | 6 | -2 | / | i | i | / | /
Cc1ccc(Nc2c(-c3ccccn3)nc3cccc(C)n23)cc1 | 4 | 9 | 40* | -6 | i | i | 50* | 4
Cc1cc(C(=O)N2CCN(c3ccccc3)CC2)no1 | -1 | 3 | 27* | -14 | i | i | -1 | -3
O=C(NC1CCCC1)c1nc2c(nnn2Cc2cccc(Cl)c2)c(=O)[nH]1 | -2 | 4 | 21* | -32 | i | / | 9 | -2
COc1cc(/C=C2/C(=N)N3C(=NC2=O)SN=C3S(=O)(=O)C(C)C)ccc1OC(=O)c1ccco1 | -2 | 38 | 7 | -27 | i | i | / | /
COc1cc(NC(=O)CSc2nc(C3CC3)nc3ccccc23)cc(OC)c1 | 1 | 0 | 19* | -31 | i | i | 18* | -4
CNC1(C)[C@H]2CC[C@H](C2)C1(C)C (stereo partly drawn) | / | 1 | / | / | / | i | / | /
CC1CCC(C(C)C)C(OC(=O)CSc2nccc(=O)[nH]2)C1 (stereo not drawn) | 2 | 14 | -1 | -22 | i | i | / | /
CC1=CC(=O)c2c(O)ccc(O)c2C1=O | 3 | 35 | 28* | 6 | 100* | / | 2 | 28*
CC1=NN(c2ccccc2)C(=O)/C1=C\c1c(C)[nH]n(-c2ccccc2)c1=O | 0 | 11 | 0 | 4 | i | i | / | /
O=C(CN1C(=O)S/C(=C\c2ccc(Cl)cc2)C1=O)NNC(=O)c1ccccc1O | 0 | 14 | 18* | -1 | i | i | 12 | -6
C#CCOCCOCCOCCNc1nc(N2CCN(C(=O)CCCCCCCCCCNC(=O)[C@@H](CCSC)n3cc(CCO)nn3)CC2)nc(N2CCN(C(=O)CCCCCCCCCCNC(=O)[C@H](CCCN=C(N)N)n3cc(C[C@@H](C)CC)nn3)CC2)n1 | 4 | 37 | 49* | / | 100* | -26* | 39* | 4
O=S(c1ccccc1O)S(=O)c1ccccc1O (stereo not drawn) | / | / | / | / | / | i | / | /
O=C(O)c1ccc2ncsc2c1 | 4 | -4 | 19* | 5 | i | i | 37* | 1
CC1CCCC(NC(=O)C2CCN(C(=O)Nc3ccccc3)CC2)C1C (stereo not drawn) | 0 | 18 | -3 | / | i | i | / | /
Cc1cc(NC(=O)CSc2ccc(-c3ccc(Br)cc3)nn2)no1 | -2 | 1 | 18* | -14 | i | i | -3 | -3
O=C1N=C2N(CCN3CCCCC3)c3ccccc3N2/C1=C\c1ccc([N+](=O)[O-])s1 | / | / | / | / | / | i | / | /
CCCc1[nH]c2ccc(C(=O)OC)cc2c1CCC | 7 | 13 | -2 | -14 | i | i | / | /
COc1cnc(-c2ccccn2)nc1Sc1ccccc1 | 11* | 25 | 55* | -17 | i | i | 48* | -1
O=C(N=C1SC2CS(=O)(=O)CC2N1Cc1ccccc1)C1CCCCC1 (stereo not drawn) | 0 | -8 | 1 | -36 | i | i | / | /
O=C(NCCN1CCN(c2ccccc2)CC1)c1cccn2c(=O)c3ccccc3nc12 | 3 | -14 | 1 | -2 | i | i | / | /
SMILES | PP5 primary | PREPL inhibitor | PP1 inh | FID counter | ANO1 block | TMEM16A act | PP1 inh confirm | PP5 inh counter
Cc1ccc(CC(=O)NC2CCCc3ccccc32)cc1C (stereo not drawn) | 1 | -5 | -3 | -30 | i | i | / | /
Oc1c(C(c2ccccn2)N2CCCCC2)cc(Cl)c2cccnc12 (stereo not drawn) | 5 | 12 | 75* | -14 | i | i | 73* | 3
FC(F)(F)c1cccc(Oc2nc(-c3ccccc3)nnc2C(F)(F)F)c1 | 3 | 10 | -3 | -2 | i | i | / | /
CCN(C(=O)CN1CCCCCC1)c1c(N)n(Cc2ccccc2)c(=O)[nH]c1=O | / | 22 | / | / | / | i | / | /
Cc1sc2nc(COC(=O)c3cccc(S(=O)(=O)N(C)c4ccccc4)c3)[nH]c(=O)c2c1C | 0 | -8 | 21* | -24 | i | i | 25* | -2
CCOc1ccc(N=Cc2c(C)[nH]n(-c3nc4ccccc4[nH]3)c2=O)cc1 | 2 | 7 | 23* | -4 | i | i | 14 | 1
CCOC(=O)c1ccc2[nH]cc(C(C)=O)c(=O)c2c1 | -1 | -3 | -4 | -4 | i | i | / | /
CCOC(=O)c1ccc(NC(=S)NCc2ccccc2)cc1 | 4 | 5 | 4 | -7 | i | i | / | /
CCOC(=O)c1c(NC(=O)C2C3CCC(O3)C2C(=O)O)sc(C)c1-c1ccc(C)cc1 (stereo not drawn) | 33* | 2 | 20* | -40 | i | i | 13 | 13*
NC(=O)c1oc2ccccc2c1NC(=O)c1nc2ccccc2s1 | -3 | -3 | 25* | -2 | i | i | 16* | -6
O=C(c1ccc(Cn2c(=S)[nH]c3ccc(N4CCOCC4)cc3c2=O)cc1)N1CCN(c2ccc(F)cc2)CC1 | 5 | 63* | 18* | -32 | i | i | 19* | -1
Cc1ccc(C2(C)NC(=O)N(CC(=O)Nc3nc(-c4ccccn4)cs3)C2=O)cc1 (stereo not drawn) | 2 | 15 | 26* | / | i | i | 43* | 5
COc1cnc(-c2ccccn2)nc1N(C)c1ccccc1 | 5 | 16 | 28* | -8 | i | i | 28* | -2
CCN1CCN(C(c2ccc(C(F)(F)F)cc2)c2ccc3cccnc3c2O)CC1 (stereo not drawn) | 3 | 18 | 18* | 4 | i | i | -6 | -1
CNC(=O)COC(=O)c1ccc(Cl)c(S(N)(=O)=O)c1 | -1 | 7 | -3 | -6 | i | i | / | /
CCC1(c2ccccc2)NC(=O)N(CC(=O)NC2CCCCCC2)C1=O (stereo not drawn) | / | 7 | / | / | / | i | / | /
